Measured values published in PubChem BioAssay (EPA / NIEHS).
The source made the active and inactive calls. How the source made its calls: active means hit-call score of the fitted dose curve at least 0.9, where 1 is the maximum; inactive means score below 0.9.

How the values were obtained:
[1] = ATG_GLI_CIS: Attagene CIS-FACTORIAL HepG2 Assay for human Zinc Finger Protein GLI1 (AID 2282945); details: HepG2, Attagene cis-factorial reporter mRNA, GLI element; actives raise or lower the signal
Summary of the method: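 HepG2 cells transiently transfected with cis-promoter multiplexed reporter units report endogenous transcription factor activity. After 24 h chemical exposure, reporter mRNA was quantified by RT-PCR, 6-FAM labelling, HpaI digestion and capillary electrophoresis, with bidirectional fitting against DMSO.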

[2] = target: Bile acid receptor (Homo sapiens) (UniProt Q96RI1); assay: ATG_IR1_CIS: Attagene CIS-FACTORIAL HepG2 Assay for human Nuclear Receptor Subfamily 1 Group H Member 4 (NR1H4), IR1 submotif (AID 2282946); details: IR1 reporter transcription, actives raise or lower the signal
Summary of the method: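 Transient MRTU transfection, HepG2; 24 h dosing; RNA → RT-PCR → 6-FAM primer extension → HpaI digest → capillary electrophoresis fluorescence. Gain/loss of signal fitted relative to DMSO.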

[3] = ATG_GRE_CIS: Attagene CIS-FACTORIAL HepG2 Assay for human Glucocorticoid Response Elements (GRE) (AID 2282947); details: HepG2 GRE cis-reporter, Attagene multiplex mRNA; actives raise or lower the signal
Summary of the method: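 Following 24 h chemical exposure of transiently transfected HepG2 cells, total RNA was reverse-transcribed and reporter cDNA amplified, fluorescently labelled and sized by capillary electrophoresis. Signal gain or loss was fitted relative to DMSO vehicle.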

[4] = ATG_ISRE_CIS: Attagene CIS-FACTORIAL HepG2 Assay for human Interferon Regulatory Factor 1 (IRF1) binding to an Interferon-Stimulated Response Element (ISRE) (AID 2282948); details: HepG2 ISRE cis-reporter (Attagene), mRNA transcription readout; actives raise or lower the signal
Summary of the method: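 Cell-based cis-reporter assay; HepG2; 24 h exposure; reporter mRNA by RT-PCR plus capillary electrophoresis fluorescence; activity in either direction scored relative to DMSO.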

[5] = ATG_M_06_CIS: Attagene CIS-FACTORIAL HepG2 Assay for M06 Transcription Factor (Internal Marker) (AID 2282950); details: HepG2 Attagene CIS-FACTORIAL M06 internal marker reporter; actives raise or lower the signal
Summary of the method: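 Fluorescence-labelled RT-PCR products from cis-promoter reporter units, cut with HpaI and resolved by capillary electrophoresis, give the signal. Cells are human HepG2, dosed for 24 h. Serves as background control, fitted relative to DMSO.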

[6] = target: Hypoxia-inducible factor 1-alpha (Homo sapiens) (UniProt Q16665); assay: ATG_HIF1a_CIS: Attagene CIS-FACTORIAL HepG2 Assay for human Hypoxia Inducible Factor 1 (HIF1A) (AID 2282951); details: HepG2 Attagene cis-factorial HIF1a reporter transcription; actives raise or lower the signal
Summary of the method: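 RT-PCR/capillary electrophoresis fluorescence readout of reporter transcripts from endogenous-TF-driven cis elements in transfected HepG2 cells, 24 h exposure; activity fitted in both directions against DMSO controls.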

[7] = target: Hepatocyte nuclear factor 6 (Homo sapiens) (UniProt Q9UBC0); assay: ATG_HNF6_CIS: Attagene CIS-FACTORIAL HepG2 Assay for human Hepatocyte Nuclear Factor 6 (HNF6) (AID 2282952); details: HepG2 Attagene cis-factorial HNF6 reporter transcription; actives raise or lower the signal
Summary of the method: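 Multiplexed mRNA reporter assay in transfected HepG2; 24 h dosing; RT-PCR plus capillary electrophoresis fluorescence; DMSO-referenced bidirectional curve fitting.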

[8] = target: Heat shock factor protein 1 (Homo sapiens) (UniProt Q00613); assay: ATG_HSE_CIS: Attagene CIS-FACTORIAL HepG2 Assay for human Heat Shock Transcription Factor 1 (HSE) (AID 2282953); details: HepG2 HSE cis-reporter, Attagene RNA transcription; actives raise or lower the signal
Summary of the method: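 After a 24 h incubation with test chemical, transfected HepG2 cells were harvested for RNA; reporter transcripts were measured by RT-PCR and capillary electrophoresis. Values reflect gain or loss of signal relative to DMSO.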

[9] = ATG_MRE_CIS: Attagene CIS-FACTORIAL HepG2 Assay for human Metal Responsive Element (MRE) (AID 2282954); details: HepG2 MRE cis-reporter transcription, Attagene multiplex; actives raise or lower the signal
Summary of the method: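 Step one: transfect HepG2 with cis-regulated reporter units. Step two: dose 24 h. Step three: isolate RNA, RT-PCR, 6-FAM label, HpaI digest, capillary electrophoresis. Fit bidirectionally to DMSO.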

[10] = target: Paired box protein Pax-6 (Homo sapiens) (UniProt P26367); assay: ATG_Pax6_CIS: Attagene CIS-FACTORIAL HepG2 Assay for human Paired Box 6 (PAX6) (AID 2282956); details: HepG2 CIS-FACTORIAL PAX6 reporter transcription, RNA readout; actives raise or lower the signal
Summary of the method: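 Multiplexed cis-reporter HepG2 system; 24 h treatment; reporter mRNA read by RT-PCR/CE fluorescence; bidirectional fit vs DMSO.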

[11] = ATG_PPRE_CIS: Attagene CIS-FACTORIAL HepG2 Assay for human Peroxisome Proliferator-activated Response Element (PPRE) (AID 2282958); details: HepG2 PPRE cis-element reporter, Attagene transcription factor profiling; actives raise or lower the signal
Summary of the method: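 Read-out: fluorescent reporter mRNA fragments resolved by capillary electrophoresis after RT-PCR. HepG2 cells carried transiently transfected PPRE-driven cis reporter constructs and were dosed for 24 h; gain or loss of signal fitted relative to DMSO.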

[12] = ATG_RORE_CIS: Attagene CIS-FACTORIAL HepG2 Assay for human RAR-related Orphan Receptor Element (RORE) (AID 2282959); details: HepG2 Attagene cis-factorial RORE reporter, mRNA; actives raise or lower the signal
Summary of the method: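 Readout: fluorescent reporter mRNA by RT-PCR plus capillary electrophoresis, 24 h after dosing transfected HepG2 cells. Endogenous transcription factor activity on a cis promoter element is measured. Gain or loss of signal fitted against DMSO.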

[13] = ATG_Sox_CIS: Attagene CIS-FACTORIAL HepG2 Assay for human SRY-box transcription factor (SOX) (AID 2282960); details: HepG2 Attagene cis-factorial SOX reporter, mRNA; actives raise or lower the signal
Summary of the method: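 Read-out: fluorescent RT-PCR products of SOX1-linked reporter transcripts resolved by capillary electrophoresis, fitted bidirectionally against DMSO. Transiently transfected HepG2 cells, 24 h after chemical exposure, endogenous transcription factor activity.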

[14] = target: Transcription factor Sp1 (Homo sapiens) (UniProt P08047); assay: ATG_Sp1_CIS: Attagene CIS-FACTORIAL HepG2 Assay for human Specificity Protein 1 (Sp1) (AID 2282961); details: HepG2 Sp1 cis-reporter transcription, actives raise or lower the signal
Summary of the method: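 Read-out: fluorescence of 6-FAM-labeled, HpaI-digested RT-PCR products separated by capillary electrophoresis. HepG2 cells carried transfected cis-element reporter units and were exposed to chemicals for 24 h; gain or loss of signal fitted relative to DMSO.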

[15] = ATG_SREBP_CIS: Attagene CIS-FACTORIAL HepG2 Assay for human Sterol Regulatory Element Binding (SREBP) (AID 2282962); details: HepG2 Attagene cis-factorial SREBP reporter, mRNA; actives raise or lower the signal
Summary of the method: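 mRNA induction of transfected cis-promoter reporters in HepG2 cells, 24 h post-dose. Detection: RT-PCR with 6-FAM-labelled products, HpaI digest, capillary electrophoresis. DMSO served as negative control and baseline.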

[16] = target: Signal transducer and activator of transcription 3 (Homo sapiens) (UniProt P40763); assay: ATG_STAT3_CIS: Attagene CIS-FACTORIAL HepG2 Assay for human Signal Transducer and Activator of Transcription 3 (STAT3) (AID 2282963); details: HepG2, Attagene cis-factorial STAT3 reporter transcription; actives raise or lower the signal
Summary of the method: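 Transcript-level reporter assay. HepG2 transient MRTU transfection, 24 h exposure, fluorescence detection after RT-PCR and CE; DMSO baseline.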

[17] = ATG_TA_CIS: Attagene CIS-FACTORIAL HepG2 Assay for human TA Basal Promoter (AID 2282964); details: HepG2 Attagene CIS-factorial TA basal promoter reporter; actives raise or lower the signal
Summary of the method: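 Multiplexed mRNA reporter assay, HepG2, 24 h. Reporter cDNA amplified, 6-FAM primer-extended, HpaI-cut, CE-sized; DMSO = negative control and baseline.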

[18] = ATG_PXRE_CIS: Attagene CIS-FACTORIAL HepG2 Assay for human Pregnane X Receptor Element (PXRE) (AID 2282957); details: HepG2 Attagene CIS-FACTORIAL PXRE reporter, mRNA; actives raise or lower the signal
Summary of the method: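 Cells: HepG2, transiently transfected reporter units under cis promoter control. Exposure: 24 h. Detection: reporter mRNA via RT-PCR/CE fluorescence; bidirectional fitting, DMSO-referenced.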

[19] = ATG_PBREM_CIS: Attagene CIS-FACTORIAL HepG2 Assay for human Phenobarbital-responsive Enhancer Module (PBREM) (AID 2282955); details: HepG2 PBREM cis-reporter, Attagene multiplexed transcription; actives raise or lower the signal
Summary of the method: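 Reporter mRNA read by RT-PCR, 6-FAM primer extension, HpaI digestion and capillary electrophoresis. Transfected HepG2 cells, 24 h compound exposure. Gain or loss of signal fitted bidirectionally relative to DMSO baseline.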

[20] = ATG_M_32_CIS: Attagene CIS-FACTORIAL HepG2 Assay for M32 Transcription Factor (Internal Marker) (AID 2282949); details: HepG2 Attagene cis-factorial M32 reporter, mRNA; actives raise or lower the signal;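 further: background control marker of the multiplexed CIS panel rather than a real target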
Summary of the method: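 HepG2 cells transiently transfected with multiplexed cis-regulated reporter units, dosed 24 h. Reporter mRNA quantified by RT-PCR, 6-FAM labelling, HpaI digestion and capillary electrophoresis; bidirectional fit vs DMSO.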

Sequence of Hepatocyte nuclear factor 6 (Homo sapiens) (Q9UBC0 whole entry, looked up): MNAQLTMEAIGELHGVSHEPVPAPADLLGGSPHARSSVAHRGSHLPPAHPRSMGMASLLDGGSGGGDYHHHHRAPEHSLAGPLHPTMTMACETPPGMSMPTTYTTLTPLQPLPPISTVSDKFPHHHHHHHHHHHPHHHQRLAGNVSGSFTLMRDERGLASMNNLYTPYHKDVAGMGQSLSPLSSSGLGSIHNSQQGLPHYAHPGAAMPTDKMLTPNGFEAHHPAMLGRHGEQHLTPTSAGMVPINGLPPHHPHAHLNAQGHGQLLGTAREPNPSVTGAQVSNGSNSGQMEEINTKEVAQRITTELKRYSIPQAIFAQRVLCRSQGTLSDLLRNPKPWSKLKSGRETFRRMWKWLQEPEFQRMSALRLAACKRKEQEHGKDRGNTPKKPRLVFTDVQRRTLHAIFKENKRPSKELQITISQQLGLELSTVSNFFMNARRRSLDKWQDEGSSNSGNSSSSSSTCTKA
Sequence of Heat shock factor protein 1 (Homo sapiens) (Q00613 whole entry, looked up): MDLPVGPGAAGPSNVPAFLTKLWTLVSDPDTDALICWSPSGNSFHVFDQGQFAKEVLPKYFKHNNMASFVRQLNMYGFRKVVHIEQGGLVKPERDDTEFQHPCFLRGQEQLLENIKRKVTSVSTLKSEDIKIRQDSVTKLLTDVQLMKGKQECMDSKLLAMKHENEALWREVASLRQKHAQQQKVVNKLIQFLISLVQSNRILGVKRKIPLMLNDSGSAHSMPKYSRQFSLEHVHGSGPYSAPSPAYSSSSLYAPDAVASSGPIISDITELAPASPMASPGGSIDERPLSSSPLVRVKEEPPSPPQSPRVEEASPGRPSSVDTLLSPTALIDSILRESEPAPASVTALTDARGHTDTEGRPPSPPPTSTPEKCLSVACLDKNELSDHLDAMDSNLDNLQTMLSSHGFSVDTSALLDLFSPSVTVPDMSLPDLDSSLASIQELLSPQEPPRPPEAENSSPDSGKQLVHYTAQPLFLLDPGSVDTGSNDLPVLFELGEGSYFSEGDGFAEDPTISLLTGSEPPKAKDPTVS
Sequence of Signal transducer and activator of transcription 3 (Homo sapiens) (P40763 whole entry, looked up): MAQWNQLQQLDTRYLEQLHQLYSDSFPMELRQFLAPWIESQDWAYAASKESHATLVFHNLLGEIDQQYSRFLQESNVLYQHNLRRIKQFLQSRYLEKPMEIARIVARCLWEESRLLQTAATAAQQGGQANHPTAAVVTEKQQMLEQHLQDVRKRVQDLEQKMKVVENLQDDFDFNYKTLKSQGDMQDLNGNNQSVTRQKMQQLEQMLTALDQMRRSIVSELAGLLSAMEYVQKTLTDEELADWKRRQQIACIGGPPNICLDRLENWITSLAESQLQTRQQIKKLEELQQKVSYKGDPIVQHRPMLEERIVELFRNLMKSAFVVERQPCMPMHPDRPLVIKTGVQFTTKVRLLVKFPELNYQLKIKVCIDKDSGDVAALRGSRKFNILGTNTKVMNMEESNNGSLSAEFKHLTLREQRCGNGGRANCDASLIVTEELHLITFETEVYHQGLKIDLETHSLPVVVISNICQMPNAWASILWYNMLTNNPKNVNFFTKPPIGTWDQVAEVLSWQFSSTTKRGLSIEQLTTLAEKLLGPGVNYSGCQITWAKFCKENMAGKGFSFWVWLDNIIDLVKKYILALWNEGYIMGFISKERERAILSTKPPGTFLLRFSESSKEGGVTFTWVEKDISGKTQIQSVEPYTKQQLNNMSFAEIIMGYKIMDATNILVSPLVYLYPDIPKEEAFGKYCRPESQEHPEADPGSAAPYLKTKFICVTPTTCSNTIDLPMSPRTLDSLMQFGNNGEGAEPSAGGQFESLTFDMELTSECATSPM
Sequence of Transcription factor Sp1 (Homo sapiens) (P08047 whole entry, looked up): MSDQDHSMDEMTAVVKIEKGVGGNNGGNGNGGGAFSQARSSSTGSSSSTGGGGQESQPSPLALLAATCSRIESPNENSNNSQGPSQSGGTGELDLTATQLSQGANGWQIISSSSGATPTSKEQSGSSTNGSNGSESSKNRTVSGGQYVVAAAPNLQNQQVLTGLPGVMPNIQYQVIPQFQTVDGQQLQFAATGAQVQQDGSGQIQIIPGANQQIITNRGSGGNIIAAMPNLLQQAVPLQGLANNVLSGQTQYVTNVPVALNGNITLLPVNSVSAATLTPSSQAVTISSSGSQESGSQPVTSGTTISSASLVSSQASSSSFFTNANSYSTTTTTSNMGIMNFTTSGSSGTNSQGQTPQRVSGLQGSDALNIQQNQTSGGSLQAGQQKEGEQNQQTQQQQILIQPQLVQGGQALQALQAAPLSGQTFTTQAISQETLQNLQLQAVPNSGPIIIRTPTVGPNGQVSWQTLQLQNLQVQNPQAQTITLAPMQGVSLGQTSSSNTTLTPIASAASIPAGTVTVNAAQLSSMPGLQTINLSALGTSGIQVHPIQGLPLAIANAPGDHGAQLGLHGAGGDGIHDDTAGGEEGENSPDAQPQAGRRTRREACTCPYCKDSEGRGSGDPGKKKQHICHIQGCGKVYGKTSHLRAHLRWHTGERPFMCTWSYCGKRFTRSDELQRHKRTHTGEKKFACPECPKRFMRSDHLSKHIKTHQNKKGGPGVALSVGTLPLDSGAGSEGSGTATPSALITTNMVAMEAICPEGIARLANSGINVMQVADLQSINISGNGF
Sequence of Bile acid receptor (Homo sapiens) (Q96RI1 whole entry, looked up): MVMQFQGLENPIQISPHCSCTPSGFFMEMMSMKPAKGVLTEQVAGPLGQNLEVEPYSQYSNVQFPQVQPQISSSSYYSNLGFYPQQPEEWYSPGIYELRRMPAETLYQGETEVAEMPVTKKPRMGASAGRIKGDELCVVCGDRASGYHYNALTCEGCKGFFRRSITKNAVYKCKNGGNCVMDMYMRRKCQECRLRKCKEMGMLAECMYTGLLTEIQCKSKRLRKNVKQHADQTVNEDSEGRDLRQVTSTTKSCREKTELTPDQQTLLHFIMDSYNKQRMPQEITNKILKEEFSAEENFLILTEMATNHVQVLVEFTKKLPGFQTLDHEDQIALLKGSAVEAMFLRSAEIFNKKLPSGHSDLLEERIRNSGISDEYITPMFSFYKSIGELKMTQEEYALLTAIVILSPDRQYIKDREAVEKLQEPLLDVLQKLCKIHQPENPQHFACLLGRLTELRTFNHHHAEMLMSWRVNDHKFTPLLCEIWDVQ
Sequence of Hypoxia-inducible factor 1-alpha (Homo sapiens) (Q16665 whole entry, looked up): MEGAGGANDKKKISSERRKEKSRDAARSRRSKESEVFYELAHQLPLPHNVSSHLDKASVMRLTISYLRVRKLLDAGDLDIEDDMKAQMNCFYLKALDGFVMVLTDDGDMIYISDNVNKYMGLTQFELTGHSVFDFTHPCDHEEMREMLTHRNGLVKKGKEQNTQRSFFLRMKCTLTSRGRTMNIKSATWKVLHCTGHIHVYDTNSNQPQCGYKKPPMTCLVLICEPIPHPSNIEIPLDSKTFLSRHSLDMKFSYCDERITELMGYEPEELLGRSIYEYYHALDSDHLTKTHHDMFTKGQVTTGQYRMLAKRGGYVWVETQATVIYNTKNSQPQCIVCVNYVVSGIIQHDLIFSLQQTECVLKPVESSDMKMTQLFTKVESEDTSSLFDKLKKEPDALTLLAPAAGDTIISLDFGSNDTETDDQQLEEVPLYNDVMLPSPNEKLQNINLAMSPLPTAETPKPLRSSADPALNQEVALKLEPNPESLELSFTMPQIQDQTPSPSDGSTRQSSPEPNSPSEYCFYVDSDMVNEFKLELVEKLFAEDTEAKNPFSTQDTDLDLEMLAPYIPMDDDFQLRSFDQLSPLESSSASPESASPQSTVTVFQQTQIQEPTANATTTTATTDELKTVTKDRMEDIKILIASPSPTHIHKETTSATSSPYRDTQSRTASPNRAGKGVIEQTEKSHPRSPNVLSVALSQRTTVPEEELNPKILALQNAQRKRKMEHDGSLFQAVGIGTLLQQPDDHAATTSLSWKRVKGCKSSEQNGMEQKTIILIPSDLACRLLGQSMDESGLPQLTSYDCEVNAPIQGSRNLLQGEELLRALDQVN
Sequence of Paired box protein Pax-6 (Homo sapiens) (P26367 whole entry, looked up): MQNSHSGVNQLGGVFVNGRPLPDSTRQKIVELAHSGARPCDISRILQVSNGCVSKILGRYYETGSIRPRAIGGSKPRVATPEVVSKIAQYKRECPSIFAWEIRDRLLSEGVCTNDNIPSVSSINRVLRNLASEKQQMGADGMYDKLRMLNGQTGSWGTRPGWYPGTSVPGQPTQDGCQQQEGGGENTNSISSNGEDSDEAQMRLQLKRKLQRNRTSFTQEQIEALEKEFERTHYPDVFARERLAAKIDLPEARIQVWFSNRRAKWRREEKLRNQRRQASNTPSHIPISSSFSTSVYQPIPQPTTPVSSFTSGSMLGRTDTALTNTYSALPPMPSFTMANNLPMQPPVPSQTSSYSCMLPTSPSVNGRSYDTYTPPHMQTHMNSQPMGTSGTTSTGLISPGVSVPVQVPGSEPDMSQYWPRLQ

## CCN(CC)c1ccc2c(C)cc(=O)oc2c1
[1]
  outcome: inactive
[2]
  outcome: inactive
[3]
  outcome: inactive
[4]
  outcome: inactive
[5]
  outcome: inactive
[6]
  outcome: inactive
[7]
  outcome: inactive
[8]
  outcome: inactive
[9]
  AC50: 71.9 µM (active)
[10]
  AC50: 65.9 µM (active)
[11]
  AC50: 50.2 µM (active)
[12]
  outcome: inactive
[13]
  outcome: inactive
[14]
  outcome: inactive
[15]
  outcome: inactive
[16]
  outcome: inactive
[17]
  outcome: inactive

## FC(F)(I)C(F)(F)C(F)(F)C(F)(F)I
[1]
  outcome: inactive
[2]
  outcome: inactive
[3]
  outcome: inactive
[4]
  outcome: inactive
[5]
  outcome: inactive
[6]
  outcome: inactive
[7]
  outcome: inactive
[8]
  outcome: inactive
[9]
  outcome: inactive
[10]
  outcome: inactive
[11]
  outcome: inactive
[12]
  outcome: inactive
[13]
  outcome: inactive
[14]
  outcome: inactive
[15]
  outcome: inactive
[16]
  outcome: inactive
[17]
  outcome: inactive

## O=C(O)C(F)(F)C(F)(F)C(F)(F)C(F)(F)F
[1]
  outcome: inactive
[2]
  outcome: inactive
[3]
  outcome: inactive
[4]
  outcome: inactive
[5]
  outcome: inactive
[6]
  outcome: inactive
[7]
  outcome: inactive
[8]
  outcome: inactive
[9]
  outcome: inactive
[10]
  outcome: inactive
[11]
  outcome: inactive
[12]
  outcome: inactive
[13]
  outcome: inactive
[14]
  outcome: inactive
[15]
  outcome: inactive
[16]
  outcome: inactive
[17]
  outcome: inactive

## OCC(F)(F)C(F)(F)C(F)(F)F
[1]
  outcome: inactive
[2]
  outcome: inactive
[3]
  outcome: inactive
[4]
  outcome: inactive
[5]
  outcome: inactive
[6]
  outcome: inactive
[7]
  outcome: inactive
[8]
  outcome: inactive
[9]
  outcome: inactive
[10]
  outcome: inactive
[18]
  outcome: inactive
[11]
  outcome: inactive
[12]
  outcome: inactive
[13]
  outcome: inactive
[14]
  outcome: inactive
[15]
  outcome: inactive
[16]
  outcome: inactive
[17]
  outcome: inactive

## C(=C(c1ccccc1)c1ccccc1)c1ccccc1
[1]
  outcome: inactive
[2]
  outcome: inactive
[3]
  outcome: inactive
[4]
  outcome: inactive
[5]
  outcome: inactive
[6]
  outcome: inactive
[7]
  outcome: inactive
[8]
  outcome: inactive
[9]
  outcome: inactive
[19]
  outcome: inactive
[10]
  outcome: inactive
[18]
  AC50: 4.4 µM (active)
[11]
  outcome: inactive
[12]
  outcome: inactive
[13]
  outcome: inactive
[14]
  outcome: inactive
[15]
  outcome: inactive
[16]
  outcome: inactive
[17]
  outcome: inactive

## CCCCCCCOC(=O)c1ccccc1C(=O)OCCCCCCC
[1]
  outcome: inactive
[2]
  outcome: inactive
[3]
  outcome: inactive
[4]
  outcome: inactive
[5]
  outcome: inactive
[6]
  outcome: inactive
[7]
  outcome: inactive
[8]
  outcome: inactive
[9]
  outcome: inactive
[10]
  outcome: inactive
[11]
  outcome: inactive
[12]
  outcome: inactive
[13]
  outcome: inactive
[14]
  outcome: inactive
[15]
  outcome: inactive
[16]
  outcome: inactive
[17]
  outcome: inactive

## OCC(F)(F)C(F)(F)C(F)(F)C(F)(F)C(F)(F)C(F)F
[2]
  outcome: inactive
[3]
  outcome: inactive
[4]
  outcome: inactive
[20]
  outcome: inactive
[5]
  outcome: inactive
[6]
  outcome: inactive
[7]
  outcome: inactive
[8]
  outcome: inactive
[9]
  outcome: inactive
[19]
  outcome: inactive
[10]
  outcome: inactive
[18]
  outcome: inactive
[11]
  outcome: inactive
[12]
  outcome: inactive
[13]
  outcome: inactive
[14]
  outcome: inactive
[15]
  outcome: inactive
[16]
  outcome: inactive
[17]
  outcome: inactive

## CNC(=S)NC
[1]
  outcome: inactive
[2]
  outcome: inactive
[3]
  outcome: inactive
[4]
  outcome: inactive
[20]
  outcome: inactive
[5]
  outcome: inactive
[6]
  outcome: inactive
[7]
  outcome: inactive
[8]
  outcome: inactive
[9]
  outcome: inactive
[10]
  outcome: inactive
[11]
  outcome: inactive
[12]
  outcome: inactive
[13]
  outcome: inactive
[14]
  outcome: inactive
[15]
  outcome: inactive
[16]
  outcome: inactive
[17]
  outcome: inactive
